1 sequence from publication PMC7862700, “An all-to-all approach to the identification of sequence-specific readers for epigenetic DNA modifications on cytosine” can be followed below.

Test in all cases: DAPPL (digital affinity profiling via proximity ligation, sequencing); 10 mM Tris-HCl pH 7.5, 50 mM NaCl, 1 mM DTT, 4% glycerol, room temperature, 30 min; GST-TFs on glutathione beads, 16-mer random dsDNA library, 0.1% formaldehyde crosslink after washing; high values mean tight binding
One test has as its target T1, FEV (Homo sapiens, UniProt Q99581 1-238).
T1 sequence: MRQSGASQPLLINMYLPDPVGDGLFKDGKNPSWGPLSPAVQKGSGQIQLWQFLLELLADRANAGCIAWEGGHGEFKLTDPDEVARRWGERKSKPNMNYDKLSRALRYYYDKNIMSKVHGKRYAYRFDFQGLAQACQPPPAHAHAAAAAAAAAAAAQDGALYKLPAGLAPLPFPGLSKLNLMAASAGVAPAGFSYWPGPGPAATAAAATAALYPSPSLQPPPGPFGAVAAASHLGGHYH
Particulars: protein: recombinant; tags: N-terminal GST; dsDNA, one strand shown. The method, boiled down: (§1)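 Binding signal is each hexamer's read frequency for a factor divided by its frequency in the tag-only sample. The factors were GST-fused human transcription factors from yeast, captured on glutathione beads, DNA-barcoded and pooled with that sample. Pools were incubated with 200 nmole of a random double-stranded 16-mer DNA library in Tris/NaCl/DTT/glycerol buffer at room temperature for 30 min, then washed, crosslinked with 0.1% formaldehyde, proximity-ligated with BsaI/T4 ligase (1 h, 37 °C), PCR-amplified and sequenced on an Illumina NextSeq500.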

For a further test, the target named is ETV5 (Homo sapiens, UniProt P41161 1-510). Particulars: protein: recombinant; tags: N-terminal GST; dsDNA, one strand shown. Summed up: as §1
The target in the next test is HSF1 (Homo sapiens, UniProt Q00613 1-529). Particulars: protein: recombinant; tags: N-terminal GST; chain copies: 3; dsDNA, one strand shown. The method, boiled down: as §1
A further test deals with T2, SPIC (Homo sapiens, UniProt Q8N5J4 1-248).
T2 sequence: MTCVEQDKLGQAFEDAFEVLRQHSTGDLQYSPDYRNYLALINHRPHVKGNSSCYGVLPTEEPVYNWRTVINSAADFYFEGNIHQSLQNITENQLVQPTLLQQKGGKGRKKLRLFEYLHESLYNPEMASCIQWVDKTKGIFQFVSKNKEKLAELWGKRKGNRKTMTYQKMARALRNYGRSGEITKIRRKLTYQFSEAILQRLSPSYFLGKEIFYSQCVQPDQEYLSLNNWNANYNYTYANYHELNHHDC
To be noted: protein: recombinant; tags: N-terminal GST; dsDNA, one strand shown. Summed up: as §1

A further test addresses ELF4 (Homo sapiens, UniProt Q99607 1-663). To be noted: protein: recombinant; tags: N-terminal GST; dsDNA, one strand shown. Summed up:
as §1

Another test has as its target T3, ELK4 (Homo sapiens, UniProt P28324-2 1-405).
T3 sequence: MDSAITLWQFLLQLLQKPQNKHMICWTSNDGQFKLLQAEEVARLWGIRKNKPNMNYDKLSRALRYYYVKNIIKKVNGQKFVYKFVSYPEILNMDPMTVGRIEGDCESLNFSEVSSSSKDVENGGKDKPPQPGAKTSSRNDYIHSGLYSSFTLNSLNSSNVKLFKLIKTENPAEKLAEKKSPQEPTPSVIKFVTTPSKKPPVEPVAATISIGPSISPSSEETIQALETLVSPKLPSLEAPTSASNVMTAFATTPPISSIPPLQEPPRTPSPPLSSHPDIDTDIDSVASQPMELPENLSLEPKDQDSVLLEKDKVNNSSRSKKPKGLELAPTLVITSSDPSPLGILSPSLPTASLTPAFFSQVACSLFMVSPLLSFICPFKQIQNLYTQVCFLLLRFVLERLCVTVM
Particulars: protein: recombinant; tags: N-terminal GST; dsDNA, one strand shown. The method, boiled down: as §1

The target of another test is T4, ETV2 (Homo sapiens, UniProt O00321 1-342).
T4 sequence: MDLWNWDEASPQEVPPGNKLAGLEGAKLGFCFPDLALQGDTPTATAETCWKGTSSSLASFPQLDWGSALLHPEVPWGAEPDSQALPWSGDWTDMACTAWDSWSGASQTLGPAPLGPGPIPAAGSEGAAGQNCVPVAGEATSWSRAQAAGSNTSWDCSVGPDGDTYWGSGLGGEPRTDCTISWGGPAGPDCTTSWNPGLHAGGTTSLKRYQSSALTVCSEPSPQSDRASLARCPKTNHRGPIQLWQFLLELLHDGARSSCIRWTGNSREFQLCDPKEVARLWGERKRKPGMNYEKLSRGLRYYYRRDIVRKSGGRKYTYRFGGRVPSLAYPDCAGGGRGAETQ
Particulars: protein: recombinant; tags: N-terminal GST; dsDNA, one strand shown. The method, boiled down: as §1

A further test concerns the target T5, ELF3 (Homo sapiens, UniProt P78545 1-371).
T5 sequence: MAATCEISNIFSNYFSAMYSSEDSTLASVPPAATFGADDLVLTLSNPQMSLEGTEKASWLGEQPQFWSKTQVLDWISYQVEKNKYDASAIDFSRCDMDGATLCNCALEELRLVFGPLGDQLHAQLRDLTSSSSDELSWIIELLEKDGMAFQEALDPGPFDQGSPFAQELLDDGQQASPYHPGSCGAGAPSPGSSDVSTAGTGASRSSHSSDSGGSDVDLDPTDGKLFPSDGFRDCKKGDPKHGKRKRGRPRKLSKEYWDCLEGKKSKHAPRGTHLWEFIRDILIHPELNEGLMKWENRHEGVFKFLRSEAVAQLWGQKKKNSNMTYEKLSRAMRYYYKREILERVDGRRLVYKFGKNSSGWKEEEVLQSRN
To be noted: protein: recombinant; tags: N-terminal GST; dsDNA, one strand shown. The method, boiled down:
as §1

The next test deals with CRX (Homo sapiens, UniProt O43186 1-299). To be noted: protein: recombinant; tags: N-terminal GST; dsDNA, one strand shown. The method, boiled down:
as §1

The target in a further test is ETV1 (Homo sapiens, UniProt P50549 1-477). To be noted: protein: recombinant; tags: N-terminal GST; dsDNA, one strand shown. The method, boiled down: as §1
The next test addresses T6, ERF (Homo sapiens, UniProt P50548 1-548).
T6 sequence: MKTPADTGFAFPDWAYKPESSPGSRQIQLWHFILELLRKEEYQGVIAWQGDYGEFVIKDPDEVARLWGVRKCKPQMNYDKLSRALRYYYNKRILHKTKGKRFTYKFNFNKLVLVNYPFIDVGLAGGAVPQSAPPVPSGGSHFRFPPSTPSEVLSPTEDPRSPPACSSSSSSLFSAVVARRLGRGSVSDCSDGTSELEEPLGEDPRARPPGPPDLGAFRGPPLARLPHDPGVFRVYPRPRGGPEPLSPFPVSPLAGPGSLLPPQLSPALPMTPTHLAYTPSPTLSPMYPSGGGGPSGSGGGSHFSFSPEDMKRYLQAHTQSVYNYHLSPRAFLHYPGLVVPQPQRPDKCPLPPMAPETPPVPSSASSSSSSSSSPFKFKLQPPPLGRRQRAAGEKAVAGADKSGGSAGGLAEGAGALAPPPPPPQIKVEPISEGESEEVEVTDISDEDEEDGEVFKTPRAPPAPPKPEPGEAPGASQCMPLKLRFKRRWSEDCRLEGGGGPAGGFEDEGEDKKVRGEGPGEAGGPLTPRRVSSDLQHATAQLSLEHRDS
Particulars: protein: recombinant; tags: N-terminal GST; dsDNA, one strand shown. Summed up: as §1

Another test has as its target T7, ETV3L (Homo sapiens, UniProt Q6ZN32 1-361).
T7 sequence: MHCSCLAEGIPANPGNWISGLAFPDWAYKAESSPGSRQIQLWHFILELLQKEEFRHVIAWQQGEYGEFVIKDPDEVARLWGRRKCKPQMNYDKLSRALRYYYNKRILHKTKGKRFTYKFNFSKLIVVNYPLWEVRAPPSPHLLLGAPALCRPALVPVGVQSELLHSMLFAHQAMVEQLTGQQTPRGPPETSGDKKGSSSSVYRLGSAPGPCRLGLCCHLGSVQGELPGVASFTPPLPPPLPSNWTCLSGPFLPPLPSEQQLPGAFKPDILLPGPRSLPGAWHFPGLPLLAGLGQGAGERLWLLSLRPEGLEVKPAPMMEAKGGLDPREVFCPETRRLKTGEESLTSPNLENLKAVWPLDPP
To be noted: protein: recombinant; tags: N-terminal GST; dsDNA, one strand shown. Summed up: as §1

The next test has as its target T8, ETS2 (Homo sapiens, UniProt P15036 1-469).
T8 sequence: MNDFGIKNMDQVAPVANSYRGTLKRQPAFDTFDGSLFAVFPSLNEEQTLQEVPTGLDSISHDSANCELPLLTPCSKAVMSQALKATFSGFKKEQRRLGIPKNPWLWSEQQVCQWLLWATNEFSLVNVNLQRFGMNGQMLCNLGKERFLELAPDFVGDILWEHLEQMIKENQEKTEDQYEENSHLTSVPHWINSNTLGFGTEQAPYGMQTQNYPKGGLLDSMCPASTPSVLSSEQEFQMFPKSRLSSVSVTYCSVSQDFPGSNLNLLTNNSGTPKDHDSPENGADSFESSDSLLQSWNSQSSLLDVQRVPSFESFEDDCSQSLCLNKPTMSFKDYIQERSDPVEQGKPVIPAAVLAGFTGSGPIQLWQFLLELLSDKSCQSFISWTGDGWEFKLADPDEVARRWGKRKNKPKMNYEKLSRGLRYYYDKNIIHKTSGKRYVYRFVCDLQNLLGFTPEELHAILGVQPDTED
Particulars: protein: recombinant; tags: N-terminal GST; dsDNA, one strand shown. Summed up: as §1

Another test concerns the target T9, SPDEF (Homo sapiens, UniProt O95238 1-335).
T9 sequence: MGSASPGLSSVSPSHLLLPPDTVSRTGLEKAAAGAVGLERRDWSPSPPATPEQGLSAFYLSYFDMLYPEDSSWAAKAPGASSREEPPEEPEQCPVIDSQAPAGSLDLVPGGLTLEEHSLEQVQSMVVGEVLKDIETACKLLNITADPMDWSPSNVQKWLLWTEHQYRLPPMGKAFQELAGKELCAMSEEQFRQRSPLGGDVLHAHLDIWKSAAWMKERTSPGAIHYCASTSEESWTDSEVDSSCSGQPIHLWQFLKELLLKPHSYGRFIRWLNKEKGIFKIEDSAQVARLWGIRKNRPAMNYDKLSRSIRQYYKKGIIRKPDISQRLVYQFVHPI
Particulars: protein: recombinant; tags: N-terminal GST; dsDNA, one strand shown. The method, boiled down: as §1

For the next test, the target named is T10, ETV7 (Homo sapiens, UniProt Q9Y603 1-341).
T10 sequence: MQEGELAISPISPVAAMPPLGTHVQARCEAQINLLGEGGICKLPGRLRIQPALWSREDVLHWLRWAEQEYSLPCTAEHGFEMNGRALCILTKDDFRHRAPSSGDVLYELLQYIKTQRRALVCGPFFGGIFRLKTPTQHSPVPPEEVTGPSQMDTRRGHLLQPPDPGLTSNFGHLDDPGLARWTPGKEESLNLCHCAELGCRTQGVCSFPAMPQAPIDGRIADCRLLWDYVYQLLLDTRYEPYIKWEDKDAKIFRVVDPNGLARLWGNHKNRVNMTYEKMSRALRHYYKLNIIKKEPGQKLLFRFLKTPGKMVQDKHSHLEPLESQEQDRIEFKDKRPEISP
Particulars: protein: recombinant; tags: N-terminal GST; dsDNA, one strand shown. The method, boiled down: as §1

For the next test, the target named is T11, ELF5 (Homo sapiens, UniProt Q9UKW6-2 1-255).
T11 sequence: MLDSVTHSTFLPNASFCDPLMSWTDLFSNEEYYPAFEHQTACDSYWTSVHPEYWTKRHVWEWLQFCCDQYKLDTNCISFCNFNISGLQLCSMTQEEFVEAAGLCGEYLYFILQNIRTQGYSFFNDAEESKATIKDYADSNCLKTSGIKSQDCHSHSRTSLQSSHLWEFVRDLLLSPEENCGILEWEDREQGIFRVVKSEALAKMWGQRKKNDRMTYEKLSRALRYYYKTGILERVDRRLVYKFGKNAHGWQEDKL
Particulars: protein: recombinant; tags: N-terminal GST; dsDNA, one strand shown. Summed up: as §1

For another test, the target named is T12, ETV3 (Homo sapiens, UniProt P41162-2 1-143).
T12 sequence: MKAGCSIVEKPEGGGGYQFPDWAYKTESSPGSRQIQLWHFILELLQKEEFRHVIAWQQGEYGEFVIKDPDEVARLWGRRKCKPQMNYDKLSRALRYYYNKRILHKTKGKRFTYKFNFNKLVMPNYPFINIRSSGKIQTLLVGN
To be noted: protein: recombinant; tags: N-terminal GST; dsDNA, one strand shown. The method, boiled down: as §1

The next test deals with ETV6 (Homo sapiens, UniProt P41212 1-452). To be noted: protein: recombinant; tags: N-terminal GST; dsDNA, one strand shown. The method, boiled down: as §1
Sequence of ETV6 (P41212 whole entry): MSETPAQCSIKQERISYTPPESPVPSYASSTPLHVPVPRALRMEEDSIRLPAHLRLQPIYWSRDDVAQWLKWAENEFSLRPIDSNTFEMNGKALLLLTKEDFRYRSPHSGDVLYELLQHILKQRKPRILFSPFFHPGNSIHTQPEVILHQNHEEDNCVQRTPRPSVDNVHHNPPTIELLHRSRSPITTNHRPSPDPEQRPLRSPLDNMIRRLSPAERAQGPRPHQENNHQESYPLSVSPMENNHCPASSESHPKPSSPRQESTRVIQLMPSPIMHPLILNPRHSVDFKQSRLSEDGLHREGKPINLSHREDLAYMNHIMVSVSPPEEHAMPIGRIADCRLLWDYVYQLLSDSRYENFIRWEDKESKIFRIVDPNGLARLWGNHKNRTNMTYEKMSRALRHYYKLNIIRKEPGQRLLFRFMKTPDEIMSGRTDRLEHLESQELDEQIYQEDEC

Sequence of HSF1 (Q00613 whole entry): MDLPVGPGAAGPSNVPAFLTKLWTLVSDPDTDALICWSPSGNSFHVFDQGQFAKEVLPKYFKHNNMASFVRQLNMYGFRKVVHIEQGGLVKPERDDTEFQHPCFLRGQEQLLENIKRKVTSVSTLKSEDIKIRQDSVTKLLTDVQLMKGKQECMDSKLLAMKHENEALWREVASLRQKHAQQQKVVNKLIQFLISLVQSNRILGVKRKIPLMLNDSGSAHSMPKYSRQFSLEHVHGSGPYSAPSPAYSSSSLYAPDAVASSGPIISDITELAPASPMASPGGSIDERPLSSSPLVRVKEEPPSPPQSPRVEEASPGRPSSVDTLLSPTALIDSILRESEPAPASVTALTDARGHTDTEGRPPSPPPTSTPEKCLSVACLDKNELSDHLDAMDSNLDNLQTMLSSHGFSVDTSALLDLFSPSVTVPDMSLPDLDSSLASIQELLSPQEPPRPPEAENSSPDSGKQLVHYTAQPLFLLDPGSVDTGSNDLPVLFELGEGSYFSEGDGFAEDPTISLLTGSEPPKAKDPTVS
Sequence of ELF4 (Q99607 whole entry): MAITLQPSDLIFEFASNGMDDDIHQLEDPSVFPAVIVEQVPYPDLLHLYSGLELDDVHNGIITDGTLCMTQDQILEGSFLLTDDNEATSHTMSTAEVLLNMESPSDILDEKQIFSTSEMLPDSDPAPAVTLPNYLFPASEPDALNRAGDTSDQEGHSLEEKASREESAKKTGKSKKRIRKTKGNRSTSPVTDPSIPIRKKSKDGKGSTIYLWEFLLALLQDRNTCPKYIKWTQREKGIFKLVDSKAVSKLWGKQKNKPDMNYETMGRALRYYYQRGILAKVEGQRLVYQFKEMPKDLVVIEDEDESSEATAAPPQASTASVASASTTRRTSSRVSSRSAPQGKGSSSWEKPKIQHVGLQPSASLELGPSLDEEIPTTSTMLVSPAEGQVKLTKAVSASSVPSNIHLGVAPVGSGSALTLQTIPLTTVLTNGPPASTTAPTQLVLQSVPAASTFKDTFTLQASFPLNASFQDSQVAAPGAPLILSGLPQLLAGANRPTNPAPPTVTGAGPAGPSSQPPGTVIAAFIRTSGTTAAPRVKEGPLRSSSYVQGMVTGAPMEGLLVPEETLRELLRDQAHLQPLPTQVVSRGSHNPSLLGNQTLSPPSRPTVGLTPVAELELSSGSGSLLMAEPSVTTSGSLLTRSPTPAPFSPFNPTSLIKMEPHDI
Sequence of CRX (O43186 whole entry): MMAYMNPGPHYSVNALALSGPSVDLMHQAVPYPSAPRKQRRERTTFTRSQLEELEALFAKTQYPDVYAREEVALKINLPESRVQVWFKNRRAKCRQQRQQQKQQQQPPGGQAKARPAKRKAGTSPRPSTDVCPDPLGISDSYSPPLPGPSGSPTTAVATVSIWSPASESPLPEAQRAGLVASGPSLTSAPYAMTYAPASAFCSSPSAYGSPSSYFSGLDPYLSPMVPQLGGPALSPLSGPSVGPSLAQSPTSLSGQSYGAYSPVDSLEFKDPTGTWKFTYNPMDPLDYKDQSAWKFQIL
Sequence of ETV1 (P50549 whole entry): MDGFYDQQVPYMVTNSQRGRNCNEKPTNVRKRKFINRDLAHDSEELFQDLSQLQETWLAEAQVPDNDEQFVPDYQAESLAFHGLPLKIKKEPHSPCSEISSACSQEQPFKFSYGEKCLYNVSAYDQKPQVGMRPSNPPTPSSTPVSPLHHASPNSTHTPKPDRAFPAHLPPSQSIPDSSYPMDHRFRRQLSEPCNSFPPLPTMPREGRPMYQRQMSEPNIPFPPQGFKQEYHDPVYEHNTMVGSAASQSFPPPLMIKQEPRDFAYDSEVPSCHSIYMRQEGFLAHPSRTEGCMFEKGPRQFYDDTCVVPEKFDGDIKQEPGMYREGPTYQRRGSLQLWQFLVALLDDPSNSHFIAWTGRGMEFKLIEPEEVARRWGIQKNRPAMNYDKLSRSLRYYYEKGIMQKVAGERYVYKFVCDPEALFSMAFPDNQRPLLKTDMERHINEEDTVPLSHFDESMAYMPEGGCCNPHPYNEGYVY
Sequence of ETV5 (P41161 whole entry): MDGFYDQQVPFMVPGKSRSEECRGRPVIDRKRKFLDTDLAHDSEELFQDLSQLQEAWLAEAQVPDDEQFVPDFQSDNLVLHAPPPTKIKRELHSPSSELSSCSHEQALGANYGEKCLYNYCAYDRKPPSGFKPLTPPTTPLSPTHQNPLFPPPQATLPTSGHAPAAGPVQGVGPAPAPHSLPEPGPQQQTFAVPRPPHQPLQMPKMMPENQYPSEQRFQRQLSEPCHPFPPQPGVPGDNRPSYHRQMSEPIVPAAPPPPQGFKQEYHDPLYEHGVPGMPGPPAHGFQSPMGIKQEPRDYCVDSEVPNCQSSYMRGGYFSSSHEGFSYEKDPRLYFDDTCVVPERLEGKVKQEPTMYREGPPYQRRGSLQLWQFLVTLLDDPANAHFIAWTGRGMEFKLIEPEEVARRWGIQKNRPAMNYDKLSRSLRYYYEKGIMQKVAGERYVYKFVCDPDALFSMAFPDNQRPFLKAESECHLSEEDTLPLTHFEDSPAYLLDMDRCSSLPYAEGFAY

As to AATAAG, the binding signal was 1.26 fold enrichment (6-mer frequency, TF over GST control) with FEV; 1.25 fold enrichment (6-mer frequency, TF over GST control) with ETV5; 1.52 fold enrichment (6-mer frequency, TF over GST control) with HSF1; 1.3 fold enrichment (6-mer frequency, TF over GST control) in the test with SPIC; 1.26 fold enrichment (6-mer frequency, TF over GST control) in the test with ELF4; 1.2 fold enrichment (6-mer frequency, TF over GST control) in the test with ELK4. Besides, the binding signal with ETV2 is 1.19 fold enrichment (6-mer frequency, TF over GST control); in the test with ELF3 it was 1.29 fold enrichment (6-mer frequency, TF over GST control); in the test with CRX it was 1.98 fold enrichment (6-mer frequency, TF over GST control); with ETV1, 1.26 fold enrichment (6-mer frequency, TF over GST control); in the test with ERF it was 1.32 fold enrichment (6-mer frequency, TF over GST control); with ETV3L it was 1.18 fold enrichment (6-mer frequency, TF over GST control). Besides, the binding signal with ETS2 was 1.24 fold enrichment (6-mer frequency, TF over GST control); in the test with SPDEF, 1.26 fold enrichment (6-mer frequency, TF over GST control); with ETV7 it was 1.19 fold enrichment (6-mer frequency, TF over GST control); in the test with ELF5 it was 1.27 fold enrichment (6-mer frequency, TF over GST control); in the test with ETV3, 1.29 fold enrichment (6-mer frequency, TF over GST control); with ETV6 it was 1.33 fold enrichment (6-mer frequency, TF over GST control).
